For 55 molecules, viability loss activity score results are on record in PubChem BioAssay AID2275 (Broad Institute, 2010).

Structures are written as SMILES. About 190 (0.63%) of roughly 30,000 compounds were called active. The list comes from a sample in which actives are over-represented; it also holds similar structures and randomly drawn compounds. A number with no mark means an inactive call. Rule as the data show it: active = viability loss activity score above about 50%; inconclusive = no clear call, values can overlap the other calls; inactive = below about 35%.

The assay in a line: BJeLR cell viability loss, primary screen, luminescence, CellTiterGlo ATP (AID 2275).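 Also: higher score means fewer live cells and less ATP luminescence.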 The note with it: BJeLR fibroblasts viability, 48 h, active compounds read high, HRASV12, hTERT and SV40 LT/ST transformed, concentration not given here.
With `Nc1cc(=O)[nH]c2nnc(SCc3ccc(Br)cc3)n12`, the viability loss activity score is -1.86%. The value for `O=C(CSc1ccccn1)NCc1ccccc1` was -3.11%; that for `Cc1ccc(S(=O)(=O)N(CC(=O)Nc2ccc3c(c2)OCCO3)C2CCCCC2)cc1` was -4.45%; that for `CC[C@H]1CN2CCc3cc(OC)c(OC)cc3[C@@H]2C[C@@H]1C[C@H]1NCCc2cc(OC)c(OC)cc21` was 96.1% (active). The value for `Cc1cc(Nc2ccc(Cl)cc2)c2ccccc2n1` was 12.6%; that for `Cc1ccc(-n2cc(-c3ccccc3)c3c(NN4CCOCC4)ncnc32)cc1Cl` was 0.765%.

`Cc1ccc(CN2CCSc3ccc(C(=O)Nc4ccc(F)cc4)cc32)cc1`: the viability loss activity score was 0.172%. Consider `Cc1ccc2nc(-c3ccc(NC(=O)C4CCC4)cc3)sc2c1`, for which the viability loss activity score is -1.59%. Consider `CCCCn1c(-c2ccc(Br)cc2)nc2ccccc21`, for which the viability loss activity score is -1.15%. Turning to `COC(=O)C1=C(N)Oc2cc(C)oc(=O)c2C1c1cccnc1` (stereo not given), the viability loss activity score was -1.16%. As for `CCCCS(=O)CSc1nc(-c2ccc(OC)cc2)cc(-c2ccccc2)c1C#N` (stereo not given), the viability loss activity score is -8.8%. To `Cc1cc(-c2nc(C)c(-c3nnc(SCC(=O)Nc4ccccc4)n3C)s2)no1` belongs -2.45%; to `CC(C)(C)C(=O)CSc1nc2ccccc2c(=O)n1CC1CC1`, -4.35%; to `CS(=O)(=O)c1sc(C(=O)Nc2ccccc2Cl)c2c1C=CCC2`, -1.24%. Regarding `Cc1ccc(S(=O)(=O)Nc2ccc3c(c2)C(=O)N([C@H](C)CO)C[C@H](C)[C@H](CN(C)S(C)(=O)=O)O3)cc1`, the viability loss activity score is 0.992%. With `O=C(Nc1cccc(-c2nc3ccccc3o2)c1)c1cccc(OCc2ccccc2)c1`, the viability loss activity score is 10.7%. The value for `CN(C)c1ccc(C2CC(c3ccc(Br)cc3)=NN2S(C)(=O)=O)cc1` (stereo not given) was 6.95%. `CCC1=Nc2cc(C(=O)NCCCN3CCOCC3)ccc2Sc2ccc(Br)cc21`: the viability loss activity score is 7.81%. Consider `O=C(CC(O)(c1ccccc1)C(F)(F)F)c1ccccc1` (stereo not given), for which the viability loss activity score is -2.63%. The value for `COc1ccc(C(=O)NCc2cc3cc(Cl)ccc3[nH]2)cc1COc1ccccc1Cl` was 13.4%; that for `CC(C)NC(=O)Cn1c2ccccc2c2cn[nH]c(=O)c21` was -1.32%; that for `Cc1ccc(S(=O)(=O)N2CCCC2)cc1-c1nnc2c3ccccc3c(C)nn12` was 2.21%. As for `CNC(=O)NC(=O)CSc1ncnc2sc(-c3ccccc3)cc12`, the viability loss activity score was 7.62%. To `COc1cc(OC)c(N(C)C(=O)c2ccc3c(=O)n4c(nc3c2)CCCCC4)cc1Cl` belongs 4.36%.

Turning to `CC(=O)N(c1nc(-c2cc3ccccc3oc2=O)cs1)c1cccc(C)c1C`, the viability loss activity score was 5.58%.

Turning to `CCc1ccc(/C=C2\Cc3ccccc3C2=O)cc1`, the viability loss activity score was 4.71%. Take `CCc1c(C)c(C#N)c2nc3ccccc3n2c1-n1ccnc1`: the viability loss activity score was 1.77%. To `CC(C)NC(=O)N(C)C[C@H]1Oc2ccc(NC(=O)CCCCCC(=O)Nc3ccccc3N)cc2C(=O)N([C@@H](C)CO)C[C@@H]1C` belongs -2.79%; to `COc1ccc(CN(C)C[C@H]2Oc3c(NC(=O)C4CCCCC4)cccc3C(=O)N([C@@H](C)CO)C[C@@H]2C)cc1`, 0.512%; to `COc1ccc2c(c1)-c1c(ssc1=S)C(C)(C)N2C(C)=O`, 12.8%. For the molecule `N/C(C[n+]1ccccc1)=N\O`, the viability loss activity score was -4.49%. Take `COC(Cn1c(SCC(=O)c2cccc(C(F)(F)F)c2)nnc1-c1ccc(Cl)cc1)OC`: the viability loss activity score was 2.18%. With `CCOc1ccc(NC(=O)Cn2c3c(c(-c4ccccc4)cc2=O)CCCC3)cc1`, the viability loss activity score was 3.03%.

Turning to `Cc1ccc(S(=O)(=O)Nc2ccc3c(c2)C(=O)N([C@@H](C)CO)C[C@@H](C)[C@@H](CN(C)S(=O)(=O)c2ccc(C)cc2)O3)cc1`, the viability loss activity score was 3.23%. Consider `CCOC(=O)c1c(C)n(C)c2ccccc12`, for which the viability loss activity score is 1.79%. `COc1ccc(/C=C/C(=O)O[C@@H]2[C@@H](OC(=O)/C=C/c3ccc(OC)cc3)[C@H](C)O[C@@H](O[C@H]3[C@@H]4C=CO[C@@H](O[C@@H]5O[C@H](CO)[C@@H](O)[C@H](O)[C@H]5O)[C@@H]4[C@@]4(CO)O[C@@H]34)[C@@H]2OC(C)=O)cc1`: the viability loss activity score was -3.51%. The value for `O=C1/C(=C/c2cccc(Br)c2)SC(=S)N1CC(=O)N1CCCc2ccccc21` was -6.26%; that for `O=C(O)c1ccc(CNCCc2ccccc2)s1` was 0.164%.

Take `CCS(=O)(=O)C(=C(Nc1ccccc1)Nc1ccccc1)S(=O)(=O)CC`: the viability loss activity score is 21.6%. For `CCn1cc(C(=O)NC2CCCC(C)C2C)c2cc(OC)c(OC)cc2c1=O` (stereo not given), the viability loss activity score was 2.08%.

For the molecule `CCCCN(Cc1ccccc1)S(=O)(=O)c1ccc2c(c1)oc(=O)n2CC(=O)OCC`, the viability loss activity score is -1.44%. The value for `COc1ccc(S(=O)(=O)N(C)C[C@H]2Oc3ccc(NS(C)(=O)=O)cc3C(=O)N([C@H](C)CO)C[C@H]2C)cc1` was 4.8%; that for `CCCCN(C)S(=O)(=O)c1ccc2c(c1)oc(=O)n2C` was -1.52%.

With `Cc1ccccc1C(=O)Nc1ccc(NC(=O)c2ccc(C(C)(C)C)cc2)cc1`, the viability loss activity score is -4.36%. As for `O=C(Nc1ccncc1)c1cccc(COc2ccc3ccccc3c2)c1`, the viability loss activity score is 12.1%. The value for `COCC(=O)NCc1nn(-c2ccccc2)nc1C` was 1.49%; that for `Cn1c(Cc2nc(-c3cnccn3)no2)nnc1SCC(=O)Nc1ccc(Cl)cc1` was -7.21%; that for `COc1cc(OC)cc(C2C(C#N)=C(N)OC(N)=C2C#N)c1` was 1.86%. Consider `C=CCNC(=O)/C=C/c1ccc(C(C)C)cc1`, for which the viability loss activity score is -1.64%.

With `COc1ccc(NS(=O)(=O)c2ccc3c(c2)OCC(=O)N3)cc1`, the viability loss activity score is 3.85%. To `CCOC(=O)C1CCN(C(=O)CN2C(=O)c3ccccc3C2=O)CC1` belongs -3.08%; to `Cc1cccc[n+]1C/C=C\c1ccccc1`, 13.2%.

In the case of `O=C(Nn1cnc2ccccc2c1=O)c1ccccc1`, the viability loss activity score is 3.68%.

Turning to `S=C(Nc1cccc(Cl)c1)N1CCCN(Cc2ccccc2Cl)C1`, the viability loss activity score was -1.27%.

As for `O=C1CC(c2ccc(F)cc2)CC(O)=C1C=NCCN1CCN(C(=S)Nc2ccccc2)CC1` (stereo not given), the viability loss activity score is 8.57%.
